Laboratory results from the supplement of paper PMC9694430.
Structures can show the parent of a compound that is named as a salt.

Assays:
Assay in all cases: thermal shift delta Tm vs DMSO control; higher = stronger stabilization (binding)
Settings in all cases: 12.5 µM; protein concentration 2 µM
LOC_OS04G57630-cb004 = tested on: LOC_OS04G57630-cb004
Summary of the method: (§1)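 The melting temperature shift given here is a triplicate mean, measured against protein that received only DMSO. Melting temperatures came from Boltzmann fits of differential scanning fluorimetry data on E. coli-expressed, purified rice kinase domain constructs. Each 19.5 μl well contained 2 μM kinase, 100 mM potassium phosphate pH 7.5, 150 mM NaCl, 10% glycerol, 5 × SYPRO Orange and compound in DMSO. Plates were scanned from 25°C to 95°C at 0.05°C/s.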

LOC_OS05G07850-cb002 = tested on: LOC_OS05G07850-cb002
Summary of the method: as §1

LOC_OS05G16824-cb004 = tested on: LOC_OS05G16824-cb004
Summary of the method: as §1

LOC_OS05G28520-cb001 = tested on: LOC_OS05G28520-cb001
Summary of the method: as §1

LOC_OS05G30820-cb001 = tested on: LOC_OS05G30820-cb001
Summary of the method: as §1

LOC_OS05G43570-cb004 = tested on: LOC_OS05G43570-cb004
Summary of the method: as §1

LOC_OS06G16330-cb003 = tested on: LOC_OS06G16330-cb003
Summary of the method: as §1

LOC_OS06G22820-cb001 = tested on: T1, LOC_OS06G22820-cb001
T1 sequence (whole entry): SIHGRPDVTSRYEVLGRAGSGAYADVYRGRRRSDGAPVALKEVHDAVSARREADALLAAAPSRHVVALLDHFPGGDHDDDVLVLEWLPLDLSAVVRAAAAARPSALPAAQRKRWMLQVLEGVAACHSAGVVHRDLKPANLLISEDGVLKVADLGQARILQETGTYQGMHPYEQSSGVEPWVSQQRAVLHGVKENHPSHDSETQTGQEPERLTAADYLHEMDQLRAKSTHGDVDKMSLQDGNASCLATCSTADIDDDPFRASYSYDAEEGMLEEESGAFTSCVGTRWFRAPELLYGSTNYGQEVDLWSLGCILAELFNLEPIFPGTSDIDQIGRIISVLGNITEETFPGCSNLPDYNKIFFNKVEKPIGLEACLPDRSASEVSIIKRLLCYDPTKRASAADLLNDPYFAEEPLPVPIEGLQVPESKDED
Summary of the method: as §1

LOC_OS07G06570-cb004 = tested on: LOC_OS07G06570-cb004
Summary of the method: as §1

LOC_OS07G07230-cb001 = tested on: LOC_OS07G07230-cb001
Summary of the method: as §1

Chain of LOC_OS06G16330-cb003 (as listed by the source): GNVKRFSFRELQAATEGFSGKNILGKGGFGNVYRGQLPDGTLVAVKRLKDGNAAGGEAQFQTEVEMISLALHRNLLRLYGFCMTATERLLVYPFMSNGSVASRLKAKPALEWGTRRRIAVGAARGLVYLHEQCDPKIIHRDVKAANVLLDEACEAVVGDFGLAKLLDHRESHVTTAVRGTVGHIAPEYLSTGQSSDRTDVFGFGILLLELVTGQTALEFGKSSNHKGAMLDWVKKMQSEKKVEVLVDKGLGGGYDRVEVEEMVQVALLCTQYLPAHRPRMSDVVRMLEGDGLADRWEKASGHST

SMILES	thermal shift delta Tm (LOC_OS04G57630-cb004) [°C]	thermal shift delta Tm (LOC_OS05G07850-cb002) [°C]	thermal shift delta Tm (LOC_OS05G16824-cb004) [°C]	thermal shift delta Tm (LOC_OS05G28520-cb001) [°C]	thermal shift delta Tm (LOC_OS05G30820-cb001) [°C]	thermal shift delta Tm (LOC_OS05G43570-cb004) [°C]	thermal shift delta Tm (LOC_OS06G16330-cb003) [°C]	thermal shift delta Tm (LOC_OS06G22820-cb001) [°C]	thermal shift delta Tm (LOC_OS07G06570-cb004) [°C]	thermal shift delta Tm (LOC_OS07G07230-cb001) [°C]
CNc1nc(Nc2cnn([C@H]3CCN(C4COC4)C[C@@H]3F)c2Cl)ncc1C(F)(F)F	1.85	10.8	5.54	0.59	0.51	0.4	5.64	0.65	0.89	0.28
CCCCNc1ncc(-c2ccc(CN3CCOCC3)cn2)c(NC2CCC(O)CC2)n1 (stereo not given)	4.09	9.44	8.95	0.2	0.7	0.43	9.08	0.1	0.37	0.71
Cn1c2ccccc2c2c3c(c4c5ccccc5n(CCC#N)c4c21)CNC3=O	0.32	14.2	7.06	1.51	1.15	1.86	7.19	1.21	-0.17	1.18
Cc1nc(Nc2n[nH]c3c2CN(C(=O)N[C@H](CN(C)C)c2ccccc2)C3(C)C)c2sccc2n1	0.4	1.45	5.08	2.24	0.45	1.95	0.72	2	1.67	0.02
COc1cc(N2CCC(N(C)C)CC2)ccc1Nc1ncc(Cl)c(Nc2ccccc2P(C)(C)=O)n1	2.89	15	6.56	0.2	1.4	0.32	8.95	0.49	1.14	0.35
CC1(COc2ccc3c(c2)ncn3-c2ccc3cccc(N4CCC(N)CC4)c3n2)COC1	5.42	16.1	11.8	0.28	1.67	0.2	7.62	0.26	0.43	-0.34
CC#CC(=O)N1CC[C@@H](n2c(=O)n(-c3ccc(Oc4ccccc4)cc3)c3c(N)ncnc32)C1 [ONO-4059 (GS-4059) hydrochloride]	0.32	-0.32	-5.29	0.56	0.41	0.2	-0.41	0.35	0.52	0.73
Cc1ccc(Nc2cc(N[C@@H]3CCCC[C@@H]3N)nnc2C(N)=O)nc1C	-0.04	6.83	5.76	0.7	1.49	0.67	4.95	1.48	1.39	0.12
COc1ccc([C@@H]2OC[C@H]3[C@@H]2CO[C@@H]3c2ccc(O[C@@H]3O[C@H](CO)[C@@H](O)[C@H](O)[C@H]3O)c(OC)c2)cc1OC [Forsythin]	-0.22	-0.42	-9.57	0.25	-0.02	0.21	-0.18	0.41	0.89	0.9
CNCc1ccc(-c2cc(-c3nc(-c4ccc(S(=O)(=O)C(C)C)cc4)cnc3N)on2)cc1	0.75	6.99	-0.05	0.89	0.64	0.33	0.7	0.87	1.23	0.32
OCCn1cc(-c2ccc3c(c2)CC/C3=N\O)c(-c2ccncc2)n1	0.24	2.18	0.35	1.1	0.48	0.5	0.46	0.85	0.92	0.21
CCOc1cn(-c2ccc(F)cc2C)nc1C(=O)Nc1ccc(Oc2ccnc3cc(OC)c(OC)cc23)c(F)c1	2.05	11.1	-0.65	0.31	0.28	0.24	3.99	0.19	0.82	0.19
COCCOc1cnc2ccn([C@H](C)c3nnc4c(F)cc(-c5cnn(C)c5)cn34)c(=O)c2c1	0.33	0.47	-0.61	0.19	0.72	0.35	2.3	0.29	1.07	0.81
CN(C[C@@H]1COCCO1)S(=O)(=O)Nc1ccc2ccc3ncc(-c4cnn(C)c4)cc3c(=O)c2c1	4.12	10.5	7.72	0.77	1.85	0.41	7.23	0.65	1.07	0.63
C=CC(=O)Nc1cccc(Nc2nc(Nc3ccc(NC4CN(CCF)C4)cc3OC)ncc2C(F)(F)F)c1	0.41	6.71	1.25	0.72	0.43	0.24	-0.88	0.16	1.07	0.62
CC(C)S(=O)(=O)c1ccc2nccc(Nc3ccc4scnc4c3)c2c1	2.51	3.36	4.91	0.25	-0.04	0.38	2.09	0.32	1.62	0.17
NC(=O)Nc1cc(-c2cccc(F)c2)sc1C(=O)N[C@H]1CCCNC1	3.39	11.9	10.8	0.35	1.33	1.05	9.93	0.87	1.07	-0.31
C[C@@H](Oc1cc(-c2cnn(C3CCNCC3)c2)cnc1N)c1c(Cl)ccc(F)c1Cl	3.33	9.7	4.65	0.26	0.39	0.21	10.8	0.95	0.69	0.31
O=C(Nc1cccc(Nc2ncc(Br)c(NCCc3cnc[nH]3)n2)c1)N1CCCC1	7.51	10.4	13.2	-0.09	6.02	0.65	8.57	0.67	0.48	1.02
CC(C)(C)c1nc(-c2cccc(NS(=O)(=O)c3c(F)cccc3F)c2F)c(-c2ccnc(N)n2)s1	1.63	9.38	8.29	0.83	3.66	0.62	3.39	0.62	0.8	0.6

SMILES	thermal shift delta Tm (LOC_OS04G57630-cb004) [°C]	thermal shift delta Tm (LOC_OS05G07850-cb002) [°C]	thermal shift delta Tm (LOC_OS05G16824-cb004) [°C]	thermal shift delta Tm (LOC_OS05G28520-cb001) [°C]	thermal shift delta Tm (LOC_OS05G30820-cb001) [°C]	thermal shift delta Tm (LOC_OS05G43570-cb004) [°C]	thermal shift delta Tm (LOC_OS06G16330-cb003) [°C]	thermal shift delta Tm (LOC_OS06G22820-cb001) [°C]	thermal shift delta Tm (LOC_OS07G06570-cb004) [°C]	thermal shift delta Tm (LOC_OS07G07230-cb001) [°C]
C#Cc1cccc(Nc2ncnc3cc(OCCOC)c(OCCOC)cc23)c1 [Erlotinib]	0.41	8.18	-4.3	0.22	0.36	-0.04	3.38	0.08	0.67	-0.73
Nc1cc(C(F)(F)F)c(-c2cc(N3CCOCC3)nc(N3CCOCC3)n2)cn1 [Buparlisib (BKM120, NVP-BKM120)]	0.52	0.95	-3.32	0.28	0.66	0.71	0.02	0.75	0.64	-0.59
N[C@@H]1CCCN(c2c(/C=C3\SC(=O)NC3=O)cccc2-c2ccccc2)C1	0.42	2.29	-1.84	0.64	0.34	-0.01	-0.21	0.41	1.48	0.3
O=c1ncn2nc(Sc3ccc(F)cc3F)ccc2c1-c1c(Cl)cccc1Cl	0.07	0.12	0.83	0.17	0.49	0.49	-0.01	0.66	0.75	0.14
O=c1ccc2ccc(O)c(O)c2o1 [Daphnetin]	0.17	0.01	-3.57	0.77	0.79	0.83	0.25	0.83	1.31	-0.12
Cn1cc(-c2ccc(F)c(C(F)(F)F)c2)nc1C1CCN(c2ncnc3[nH]ncc23)CC1	0.14	0.42	-7.63	0.22	0.54	0.45	0.11	0.36	0.72	0.63
Cc1cc(Nc2nc(N[C@@H](C)c3ncc(F)cn3)ncc2Cl)[nH]n1	0.37	10.9	8.64	0.22	1.6	0.91	7.15	0.49	0.97	0.17
O=C1NC(=O)C(c2cnc3ccccn23)=C1c1cn2c3c(cc(F)cc13)CN(C(=O)N1CCCCC1)CC2	0.36	5.85	3.38	1.1	0.39	0.48	-0.6	1.42	2.11	0.29
COc1ccc(CCNCc2ccc(OCc3ccc(Cl)nc3)c(OC)c2)cc1OC	0.32	-0.86	-5.08	0.09	0.33	-0.15	-0.05	0.26	0.85	0.59
FC(F)(F)c1ccc(/C=C/c2nc(COc3ccc(CCCCn4ccnn4)cc3)co2)cc1 [Mubritinib (TAK 165)]	0.31	0.65	-1.49	0.05	0.57	0.39	-0.19	0.32	0.47	-1.09
O=C(NC(NC(=S)Nc1ccc(F)c([N+](=O)[O-])c1)C(Cl)(Cl)Cl)C(c1ccccc1)c1ccccc1 (stereo not given)	1.38	8.68	0.69	1.84	1.61	2.15	0.69	1.79	1.83	0.79
C[C@H](NC(=O)c1c(N)nn2cccnc12)c1cc2cccc(C#Cc3cnn(C)c3)c2c(=O)n1-c1ccccc1	-0.07	0.09	2.93	0.27	0.07	0.11	-0.63	0.3	1.69	0.62
Cc1c(NC(=O)c2ccc(C(C)(C)C)cc2)cccc1-c1cn(C)c(=O)c(Nc2ccc(C(=O)N3CCOCC3)cc2)n1	0.37	0.29	0.48	0.5	0.18	0.64	0.07	0.84	1.05	-0.21
Cc1nc(N)sc1-c1ccnc(Nc2ccc(N3CCOCC3)cc2)n1	2.53	13.4	8.12	0.36	0.56	0.98	6.87	0.66	0.8	0.42
COc1cc(OC)c(/C=C/S(=O)(=O)Cc2ccc(OC)c(NCC(=O)O)c2)c(OC)c1	0.06	0.2	-0.41	0.21	0.62	0.71	-0.1	0.75	0.87	0.29
CC1=C(C(=O)Nc2ccc3[nH]ncc3c2)C(c2ccc(F)cc2)NC(=O)N1 (stereo not given)	0.17	1.88	-1.25	0.01	0	1.03	1.01	0.88	1.97	0.55
C=CC(=O)Nc1cccc(C)c1Nc1ncc2cc(-c3c(Cl)c(OC)cc(OC)c3Cl)ccc2n1	0.51	0.53	-0.76	0.18	0.34	0.48	-5.85	0.33	0.84	0.04
NC(=O)c1cnc(N[C@@H]2CCCC[C@@H]2N)nc1Nc1cccc(-n2nccn2)c1	0.91	6.88	6.77	-0.14	2.09	0.39	5.31	0.77	1.27	0.71
O=C1Nc2ccccc2/C1=C1/Nc2ccccc2C1=O [Indirubin]	0.28	5.1	-2.11	0.79	1.11	0.4	0.35	0.47	1.39	0.66
